The values that follow come from ChEMBL document CHEMBL3988442, “University of Dundee, Small-Polar-MMV Screening Library” (2021).

Structures are written as SMILES. In all, about 48,000 compounds went through this assay and about 13,000 (27%) showed an effect of 50% or more. The list shows a part of the results.

This test deals with Wolbachia pipientis. Put plainly: Anti-Wolbachia Cell-Based Screen. It counts as functional. Details: scale not given: in the data most compounds retested in dose-response had high values. The note with it: 5 µM.
Regarding `O=C(Cn1cnc(NC(=O)CC2CCCC2)n1)NCc1ccccc1`, the “Percent Effect” value is on record as -4.841%.
The same measure for `O=C(C1=NN(Cc2ccccc2)c2ccccc2S1(=O)=O)N1CCCC1`: 25.7%.
The same measure for `CC1c2cc(F)ccc2CCN1C(=O)c1[nH]c(=O)[nH]c(=O)c1N` (configuration not stated): 103.3%.
To `O=C(Nc1cccc(F)c1)C1CCN(Cc2noc(C3CC3)n2)CC1` belongs -5.725%; to `Cc1nn2cccnc2c1C(=O)NCc1ccccc1OC1CCC1`, -16.31%; to `CCOC(=O)N1CC(=O)N(CCc2ccccc2)CC(O)C1` (configuration not stated), 123.2%.
For the molecule `O=C(CNc1ccc(OC2CCOC2)cc1)NCc1cccs1` (configuration not stated), the “Percent Effect” value came to 90.04%.
To `C[C@]1(O)CN(Cc2ccc(C(=O)O)cc2)CC[C@@H]1Oc1cccc(F)c1` belongs 71.72%.
To `Cn1cc(C(C)(O)CNC(=O)c2cc(Br)cn2C)cn1` (configuration not stated) belongs 0.5421%.
As for `COc1cc(CN2CCCCCC2c2cccs2)cc(OC)c1OC` (configuration not stated), the “Percent Effect” value came to 88.88%.
To `COc1c(CNCc2nnc3n2CCCCC3)c(C(C)C)nn1C.Cl` belongs 3.985%; to `CC(C)(C)n1cc(CNC2CCN(C(=O)c3ccncc3)CC2)cn1`, -2.234%; to `CC(=O)c1ccc(C(=O)N2C[C@@H](CN3CCCC3)[C@@H](CO)C2)cc1`, -35.7%.
To `CN(CCc1ccccc1)Cc1cc(C(=O)N2CCSCC2)no1` belongs -17.09%.
To `O=C(C(c1ccccc1)N1CCc2cncnc2C1)N1CCCCC1` (configuration not stated) belongs -0.8294%; to `CC(=O)c1ccc(S(=O)(=O)N2CCCC2CN2CCCC2)cc1` (configuration not stated), -61.12%; to `CC(C)CNc1cc(-c2c[nH]nc2C2CCN(C(=O)C3CC3)C2)ccn1` (configuration not stated), 239.9%.
`O=C(Cc1cccnc1)NC1COc2ccccc2C1=O` (configuration not stated): the “Percent Effect” value was found to be -10.11%.
On to `O=C(NCc1nc(C2CC2)no1)N1CCOC(c2ccccc2F)C1` (configuration not stated), for which the “Percent Effect” value was 3.199%.
To `CCS(=O)(=O)CCCN1CCSCC1c1ccc(Cl)cc1` (configuration not stated) belongs 4.065%.
The same measure for `COc1c(CNC2CCOc3c(Cl)cccc32)c(C)nn1C.Cl` (configuration not stated): -20.37%.
Take `Cc1noc(C)c1CCC(=O)N1CCCC(n2cccn2)C1` (configuration not stated): the “Percent Effect” value was determined as 112.2%.
The same measure for `c1cncc(CCc2nc(C3CC3)nn2-c2ccc3c(c2)OCCO3)c1`: -5.22%.
As to `O=C(O)C(F)(F)F.O=C(O)C(F)(F)F.O=C1[C@@H]2CCN(Cc3ccccn3)C[C@@H]2OCCN1c1ccccc1`, the “Percent Effect” value is on record as 5.214%.
The same measure for `Cc1cnn(C2CN(CC(=O)N(C)Cc3ccc(C)o3)C2)c1`: -130.6%.
To `CC(C)C(C)(O)CNc1cccc(F)c1C#N` (configuration not stated) belongs 29.17%; to `CC1CN(c2ccc(CNC(=O)c3ccn(C)c(=O)c3)cn2)CCO1` (configuration not stated), -2.154%.
To `CCCNC(=O)NC(=O)CN(CC(C)O)c1ccccc1` (configuration not stated) belongs 5.048%.
For `CNS(=O)(=O)c1ccc(C(=O)N2CCCC(n3cccn3)C2)cc1` (configuration not stated), the “Percent Effect” value stood at -7.031%.
The same measure for `C=C(C)COc1cccc(C(=O)N(C)C(C)c2ccncn2)c1` (configuration not stated): -7.553%; for `Cc1noc(CN(C)CC2(O)CCCN(CCC3CCCCC3)C2=O)n1` (configuration not stated): 5.474%; for `O=C1C(N2CCN(c3ccccc3Cl)CC2)CCN1C1CCOCC1` (configuration not stated): -17.41%.
To `O=C(NCc1ccccc1F)Nc1ccn(CCN2CCOCC2)n1` belongs -47.91%; to `CC1=N[C@@]2(CC[C@@H]3CN(C(=O)NC(C)C)C[C@@H]32)C(=O)N1CC1CC1`, 1.3%.
Take `COc1cccc2c1OCCCN(Cc1ccc(C(N)=O)c(=O)[nH]1)C2`: the “Percent Effect” value was -4.223%.
To `CCN(CC)Cc1ccccc1NC(=O)N(C)Cc1ccccc1O` belongs -1.773%; to `CCCc1nnc(NC2CCN(C3CCCC3)CC2)o1`, -6.832%; to `Cc1ccc(C)c(Oc2ccc(CNC(=O)C3CNC(=O)N3)cn2)c1` (configuration not stated), -1.964%.
The same measure for `Fc1cnc(N2CCO[C@H]3[C@H](OCC4CCOCC4)CC[C@@H]32)nc1.O=C(O)C(F)(F)F`: 113.1%; for `O=C(c1cc(C2CC2)[nH]n1)N1CCCC(n2cncn2)C1` (configuration not stated): 0.773%; for `CNC(=O)CN1CCOCC2(CCCN(CCc3ccccc3)C2)C1.O=C(O)C(F)(F)F.O=C(O)C(F)(F)F` (configuration not stated): 95.77%.
In the case of `O=C(O)C(F)(F)F.O=C(c1nc2c(o1)CN(CC1CCC1)C2)N1CCCC1`, the “Percent Effect” value was 1.201%.
The same measure for `CCn1c(C)nnc1CN(C)C1CCN(CCS(=O)(=O)CC)C1` (configuration not stated): 144.9%; for `CC(O)CN1CCN(C(=O)c2cc3ccccc3n2C)CC1` (configuration not stated): 80.19%.
The same measure for `CC(C)c1nc2c(n1C)CCN(Cc1nc(-c3ccsc3)no1)C2`: 5.269%; for `CC1(C)CNC(=O)CN(C(=O)Cc2ccccc2)C1`: 98.91%.
`O=C(CCC1CCN(C(=O)c2cc[nH]c2)CC1)NCc1cccc(Cl)c1`: the “Percent Effect” value was determined as 14.78%.
To `Cn1ccc2cc(CC3COCCN(C(=O)c4cccnc4)C3)ccc21` (configuration not stated) belongs 69.9%; to `CCCn1ncc(CN(Cc2ccsc2)Cc2ccco2)c1C`, -9.54%.
The same measure for `Fc1cnc(N2CCOCC3(CCCN(c4nncs4)C3)C2)nc1` (configuration not stated): -12.3%; for `Cc1c(C(=O)O)nnn1-c1cccc2cccnc12`: -7.776%.
To `O=C(O)C1(n2cccn2)CCN(c2nc(-c3ccccc3)no2)CC1` belongs -0.7442%; to `Cc1cc(NC(=O)NCC(C)O)n(C)n1` (configuration not stated), -6.671%.
Take `Cc1cnc(C(C)(C)NC(=O)NCc2ccc(C#N)cc2F)s1`: the “Percent Effect” value was -5.008%.
The same measure for `CCN(CC)[C@H]1COC[C@@H]2CN(Cc3cnn(C)c3)C[C@@H]21`: 13.67%.
To `Cc1noc(C)c1C(=O)N1CCC(c2[nH]ncc2S(C)(=O)=O)C1` (configuration not stated) belongs 95.01%; to `O=C(NC1CCCN(c2ccccc2Cl)C1)c1c[nH]nn1` (configuration not stated), 87%; to `O=C(O)C(F)(F)F.O=C(c1ccccc1)N1C[C@@H]2CCCO[C@@H]2[C@H](N2CCOCC2)C1`, -6.046%.
`CCN(CC)C(=O)CSc1nc2c(cnn2CCO)c(=O)[nH]1`: the “Percent Effect” value was determined as 123.9%.
The same measure for `CC(=O)N1CCC(N2CCOC[C@H]2c2nc(C(C)(C)C)c[nH]2)CC1`: -20.09%; for `CC(C)CS(=O)(=O)N1C[C@H]2C[C@H](C(=O)N3CCOCC3)[C@@H](C1)O2`: 113.5%.
To `CN(C)C(=O)C1CCCN1CCCNC(=O)c1ccccc1F` (configuration not stated) belongs 12.21%; to `Cn1cccc1C(=O)N1CCC2(CC1)CN(c1ccccn1)CCO2.O=C(O)C(F)(F)F`, -8.251%.
The same measure for `Cc1ccc(C(=O)N2CCC3(CC2)c2ccccc2[C@@H](N)[C@@H]3O)c(=O)[nH]1`: 1.157%.
Regarding `NS(=O)(=O)N1CCc2ccc(NC(=O)Cc3ccc(F)cc3)cc21`, the “Percent Effect” value was -5.162%.
The same measure for `CCN(CCC(=O)OC)S(=O)(=O)c1cnc2c(c1)c(C)nn2C`: 10.85%.
To `CCN(CC)CCCNCC1CCOC(C)(C)C1` (configuration not stated) belongs 90.59%.
As for `CCc1ccc2occ(CC(=O)N3CCC4(CCCN(C)C4=O)C3)c2c1` (configuration not stated), the “Percent Effect” value turned out to be -37.19%.
The same measure for `CCn1c(=O)nc2n1C(=O)N(c1cccc(Cl)c1)C2`: 5.675%; for `Cc1cccc(-c2noc(CN3CCc4nn(C)c(=O)cc4C3)n2)c1`: -3.74%; for `O=C(O)C(F)(F)F.O=C(O)C(F)(F)F.O[C@H]1CCN(Cc2ccoc2)[C@H]1Cc1cccnc1`: -11.6%.
Consider `N#CCSCCCN1CCCN(C(=O)c2ccccc2)CC1`, for which the “Percent Effect” value was 13.73%.
To `CC(=O)NCCC1CCN(c2nc(C(C)(C)C)nc3c2cnn3C)CC1` belongs -2.953%; to `CC(C)C(O)CNC(=O)Nc1cccc(-c2nccs2)c1` (configuration not stated), 0.8901%; to `NCc1ccc(Oc2cccc(Cl)c2Cl)cc1`, -2.508%.
To `Cc1nnc([C@@]23CCO[C@@H]2CCN(S(=O)(=O)c2cccnc2)C3)o1` belongs 88.28%.
The same measure for `COCCN(C)C[C@@H]1CN(C(=O)c2cccc(Cl)c2)C[C@@H]1CO`: 153.3%.
Turning to `Cc1noc(C(C)C)c1C(=O)NCc1cccc(CN(C)C)c1`, the “Percent Effect” value stood at 74.15%.
The same measure for `Cc1cc(C)n(CC(=O)N(C)Cc2csc(-c3cccs3)n2)c(=O)n1`: -2.174%; for `c1cc(CN2CCCCC2)cc(NCc2cc[nH]n2)c1`: 0.9619%.
To `COCc1nnc(C(=O)N2CCC(N3CCCCC3)CC2)o1` belongs 90.19%.
The same measure for `CCCC(=O)N1C[C@@H]2CCN(c3cnccn3)C[C@@H]2C1.O=C(O)C(F)(F)F`: 107.8%; for `Cc1nccn1CCN(C)C(=O)c1cn(-c2ccccc2)nn1`: 107.7%.
For `COCCC(=O)NC(C)(C(N)=O)c1cccc(Cl)c1` (configuration not stated), the “Percent Effect” value amounted to 111.9%.
The same measure for `COCC(C)(CCO)NC(=O)Nc1c(F)cccc1Br` (configuration not stated): 1.184%.
To `Cc1ccc(OCC(=O)NCc2ccco2)nc1` belongs -11.41%; to `CCSCCOC(=O)CCCc1ccc2c(c1)CC(=O)N2`, -3.889%; to `COc1ccc(CNC(=O)N2CCN(C)[C@@H]3CS(=O)(=O)C[C@@H]32)cc1`, 5.272%.
Take `Cc1nc(C(C)C)sc1C(=O)NS(=O)(=O)c1ccc(C#N)cc1`: the “Percent Effect” value is -14.12%.
For the molecule `O=C(NC1CCC1)[C@H]1C[C@@H]2[C@@H](C1)OCCN2CC1CC1.O=C(O)C(F)(F)F`, the “Percent Effect” value is -6.466%.
The same measure for `CC(=O)N[C@H]1C[C@@H](c2nc(-c3ccc4c(c3)OCO4)no2)N(C)C1`: -4.728%; for `CC1=N[C@@]2(CC[C@@H]3CN(Cc4ccccc4)C[C@@H]32)C(=O)N1CC1CC1.O=C(O)C(F)(F)F`: 87%.
The same measure for `O=C1C(NCc2nnc3n2CCCC3)CCN1CC(F)(F)F` (configuration not stated): -0.8085%; for `COc1cccc(NC(=O)NCC(Cc2cnn(C)c2)C(N)=O)c1` (configuration not stated): 2.392%.
In the case of `CC(=O)N(Cc1ccc(NCc2cnn(C(C)(C)C)c2)cc1)C(C)C`, the “Percent Effect” value was 111.1%.
Turning to `COc1ccc(CNC(=O)NCC2CCOC2)c(C(F)(F)F)c1` (configuration not stated), the “Percent Effect” value is listed as -17.58%.
To `NC(=O)NC(=O)CN1CCN(CC2CC2)c2ccccc21` belongs -3.453%.
